In PMC9838217, “Structure of SALL4 zinc finger domain reveals link between AT-rich DNA binding and Okihiro syndrome”:
Residue numbers refer to the chain shown, from its start.

Tests used:
Test in all cases: HT-SELEX; high values mean tight binding
Conditions in all cases: protein: recombinant; vector His6-GST; dsDNA, one strand shown
SALL4 ZFC4 WT (HT-SELEX) = target: T1, SALL4 ZFC4 WT (HT-SELEX) (Mus musculus, UniProt Q8BX22 870-940)
T1 sequence: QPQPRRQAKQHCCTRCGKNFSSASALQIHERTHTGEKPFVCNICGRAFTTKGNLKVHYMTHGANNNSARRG
Method in brief: (§1)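 Purified recombinant mouse SALL4 zinc finger cluster 4 (residues 870–940, 1 µg) was incubated with library DNA (1.5 µg first cycle, 200 ng later) in 100 µl of 10 mM Tris–HCl pH 7.5, 50 mM NaCl, poly(dI-dC) and DTT for 10 min at room temperature, with Ni2+ bead capture and reselection for up to 6 cycles in triplicate. MiSeq reads were scanned for 6-mers. Binding signal is each canonical k-mer's read fraction as fold change relative to the initial random library.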

[1] = target: T2, SALL4 ZFC4 R900W (HT-SELEX) (Mus musculus, UniProt Q8BX22 870-940, R900W)
T2 sequence: T1 sequence with R31W
Method in brief: as §1

[2] = target: T3, SALL4 ZFC4 G921D (HT-SELEX) (Mus musculus, UniProt Q8BX22 870-940, G921D)
T3 sequence: T1 sequence with G52D
Method in brief: as §1

| Sequence | binding signal (SALL4 ZFC4 WT (HT-SELEX)) [fold-change vs cycle 0] | binding signal [1] [fold-change vs cycle 0] | binding signal [2] [fold-change vs cycle 0] |
| --- | --- | --- | --- |
| CCATCG | 0.385 ± 0.00824 | 0.438 ± 0.0205 | 0.557 ± 0.0511 |
| ACATTA | 2.1 ± 0.0777 | 2.03 ± 0.0851 | 1.81 ± 0.142 |
| ATAGCC | 0.53 ± 0.0341 | 0.6236 ± 0.00564 | 0.747 ± 0.062 |
| CCAGAA | 0.726 ± 0.028 | 0.821 ± 0.0147 | 0.852 ± 0.0285 |
| CTAAAG | 1.22 ± 0.0556 | 1.43 ± 0.0823 | 1.34 ± 0.112 |
| ACTAAA | 1.81 ± 0.0352 | 1.9 ± 0.121 | 1.69 ± 0.128 |
| CCTCTC | 0.497 ± 0.0203 | 0.586 ± 0.028 | 0.687 ± 0.045 |
| CCAAAA | 0.9105 ± 0.0059 | 0.953 ± 0.0119 | 0.997 ± 0.0429 |
| ATGAAC | 1.5 ± 0.0592 | 1.55 ± 0.0999 | 1.47 ± 0.0678 |
| ATTCCC | 0.877 ± 0.0328 | 0.943 ± 0.055 | 0.984 ± 0.0201 |
| CGATTA | 1.16 ± 0.0473 | 1.17 ± 0.0726 | 1.18 ± 0.023 |
| TTGCAA | 1.13 ± 0.0202 | 1.09 ± 0.0477 | 1.146 ± 0.00914 |
| AATTGT | 1.82 ± 0.0686 | 1.81 ± 0.0917 | 1.66 ± 0.114 |
| GCTTAA | 1.02 ± 0.0584 | 1.15 ± 0.0607 | 1.12 ± 0.048 |
| ATCTCG | 0.777 ± 0.0506 | 0.837 ± 0.0514 | 0.933 ± 0.0422 |
| CACGTA | 0.686 ± 0.0318 | 0.787 ± 0.0109 | 0.842 ± 0.0109 |
| TCGTCA | 0.675 ± 0.0174 | 0.765 ± 0.0313 | 0.852 ± 0.012 |
| AATTAC | 2.12 ± 0.116 | 2 ± 0.127 | 1.82 ± 0.181 |
| ACTGCA | 0.647 ± 0.0528 | 0.7299 ± 0.00625 | 0.797 ± 0.0181 |
| CTAATA | 2.24 ± 0.127 | 2.01 ± 0.099 | 1.81 ± 0.144 |
| GACATC | 0.75 ± 0.0336 | 0.879 ± 0.011 | 0.967 ± 0.0135 |
| CCATAA | 1.51 ± 0.0387 | 1.36 ± 0.0383 | 1.28 ± 0.051 |
| GGTTAC | 0.891 ± 0.0455 | 1.05 ± 0.0396 | 1.01 ± 0.0443 |
| GTCTCA | 0.736 ± 0.016 | 0.879 ± 0.00912 | 0.938 ± 0.0386 |
| CCGATA | 0.671 ± 0.053 | 0.717 ± 0.0449 | 0.816 ± 0.0546 |
| AACTTG | 1.21 ± 0.0551 | 1.34 ± 0.0813 | 1.29 ± 0.0625 |
| CGTAAA | 1 ± 0.0348 | 1.08 ± 0.0147 | 1.05 ± 0.0379 |
| AGGAAA | 1.31 ± 0.0867 | 1.43 ± 0.085 | 1.35 ± 0.118 |
| CTCTAA | 1.25 ± 0.0589 | 1.39 ± 0.103 | 1.36 ± 0.0965 |
| CCTGCA | 0.34 ± 0.0217 | 0.407 ± 0.0271 | 0.515 ± 0.0759 |
